Source: PubChem BioAssay (several laboratories)
The list is not random: actives were taken first. Their share in the collection is about 2.3%.
H9c2 TAG inh = triacylglycerol accumulation inhibition; H9c2 cells, Nile Red lipid (TAG) fluorescence; cells loaded with 200 µM oleic acid; inhibition, % at 12.5 µM; actives 0.66% (n = 230,000);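 active = pattern-corrected inhibition of lipid staining of at least 50% with the nuclear-stain viability signal not falling by more than 50%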
Gli-Sufu antag = Gli-Sufu pathway antagonism. Sufu-KO-LIGHT fibroblasts, Gli luciferase reporter luminescence. inhibition, % at 5 µM. actives 0.74% (n = 340,000);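 active = inhibition above about 55%, limit read from the data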
Shn3 3UTR inh = inhibitors of Schnurri-3 3'UTR reporter in osteoblasts; Clone20 osteoblast Shn3 3'UTR firefly luciferase, 24 h; inhibition, % at 12.5 µM; actives 0.52% (n = 360,000); AID 588674;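 active = mean inhibition of at least 75% with every replicate also reaching 75%; inconclusive = mean inhibition at least 75% but some replicate below; inactive = mean inhibition below 75%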
Jurkat NFkB inh = lowers PMA/ionomycin-induced NF-kB signal in Jurkat cells; PMA/ionomycin-induced NF-kB luciferase reporter, luminescence; inhibition, % at 4 µM; actives 0.53% (n = 330,000); AID 435003; in the data active = inhibition above about 50%
aSyn 5UTR inh = 5' untranslated region of α-synuclein, MLPCN primary screen; alpha-synuclein 5'UTR reporter, inhibitor activity; inhibition, % (tested at 7.5 µM); actives 0.82% (n = 300,000); AID 1813; in the data active = inhibition above about 60%; inconclusive = no clear call, values can overlap the other calls;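 also: H4 neuroglioblastoma cells stably carrying SNCA 5'UTR luciferase fusion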
697 NFkB inh = lowers PMA/ionomycin-induced NF-kB signal in 697 B cells | 697 B-cell NF-kB luciferase reporter, 16 h | inhibition, % at 4 µM | actives 0.33% (n = 330,000); in the data active = inhibition above about 35%
697 NFkB conf = inhibitors of the PMA/ionomycin-induced NF-kB reporter in 697 B cells, retest; shares compounds with 697 NFkB inh; 697 B-cell NF-kB luciferase, 16 h; inhibition, % at 4 µM; actives 35% (n = 2,000); AID 449746; in the data active = inhibition mostly above about 28%, no sharp cut-off; inactive = mostly below about 22%
Each line names hits and unclear results; the compound was inactive in the other large screens (follow-up assays come after a bar, where shown).

N/C(=N\OC(=O)c1ccc(Cl)cc1Cl)c1ccc(Cl)cc1	none | 697 NFkB conf inactive
COc1ccc(OC)c(NC(=O)c2nc(S(=O)(=O)Cc3ccccc3)ncc2Cl)c1	Shn3 3UTR inh 97, aSyn 5UTR inh 99 (no result: H9c2 TAG inh) | 697 NFkB conf inactive
COC(=O)c1sccc1-c1ccc(/C=N/OCc2c(Cl)cccc2Cl)o1	none
Cc1nn(Cc2ccc(C(=O)N3c4ccc(F)cc4CCC3C)o2)c(C)c1Br (stereo not drawn)	none (no result: H9c2 TAG inh)
Cc1cnc(NC(=O)c2sc3ccccc3c2Cl)s1	aSyn 5UTR inh inconclusive
Cc1nn(-c2ccccc2)c(C)c1/C=N/Nc1nc2ccccc2[nH]1	none
Cc1ccc(NC(=O)c2nc[nH]c2C(=O)NCCCNC(=O)c2[nH]cnc2C(=O)Nc2ccc(C)cc2)cc1	697 NFkB inh 36 (no result: aSyn 5UTR inh) | 697 NFkB conf inactive
Cc1cccc(C)c1OCCCN1CCCC1	none
OC(c1cccnc1)c1cccs1 (stereo not drawn)	none (no result: H9c2 TAG inh)
COc1ccc(OC)c(NC(=O)CS(=O)(=O)Cc2ccccc2)c1	none
CC(=O)OCC1OC(n2cc(F)c(=O)[nH]c2=O)C(OC(C)=O)C1OC(C)=O (stereo not drawn)	none
Cc1ccc(C2(c3ccc(C)cc3)CC2C(=O)Nc2ccc([N+](=O)[O-])cc2O)cc1 (stereo not drawn)	aSyn 5UTR inh 67, 697 NFkB inh 97 (no result: H9c2 TAG inh) | 697 NFkB conf 97
CCN(CC)c1ccc2cc(-c3nc4ccccc4[nH]3)c(=O)oc2c1	none (no result: H9c2 TAG inh) | 697 NFkB conf inactive
CCOc1ccc(-c2noc(CCC(=O)O)n2)cc1	aSyn 5UTR inh inconclusive, 697 NFkB inh 62 | 697 NFkB conf 49
COc1cc(/C=N/NC(=O)C2=NNC(=O)C2C)ccc1O (stereo not drawn)	none
COc1ccc(-c2noc(CCCC(=O)O)n2)cc1	aSyn 5UTR inh 89, 697 NFkB inh 74 | 697 NFkB conf 58
CN(CC(=O)Nc1cccc(F)c1)CC(=O)Nc1cc(S(=O)(=O)N2CCOCC2)ccc1Cl	none (no result: aSyn 5UTR inh)
Cn1c(-c2ccccc2)cc2c3no[n+]([O-])c3ccc21	Shn3 3UTR inh 92.1 | 697 NFkB conf inactive
CCCCN(C(=O)CN1C(=O)C2CCCCC2C1=O)c1c(N)n(Cc2ccccc2)c(=O)[nH]c1=O (stereo not drawn)	none
Cc1ccccc1Nc1nc(Cl)c(C=O)s1	697 NFkB inh 35.1 | 697 NFkB conf 39.5
CCc1ccc(-c2nnn(CCC(=O)OC)n2)cc1	aSyn 5UTR inh 77, 697 NFkB inh 52 | 697 NFkB conf 64
NNC(=O)COc1ccc(-c2nccc(-c3ccc(F)cc3)n2)cc1	697 NFkB inh 60 (no result: H9c2 TAG inh) | 697 NFkB conf 50
Cc1ccnc(Nc2nc(-c3ccccc3)cs2)c1	none | 697 NFkB conf inactive
COCCCn1c(=O)/c(=C\c2cccc(OC)c2OC)s/c1=C(/C#N)C(=O)Nc1ccc(C(=O)O)cc1	697 NFkB inh 43 | 697 NFkB conf 37
CC(NC(=O)C1CCC(CNc2c(N3CCCCC3)c(=O)c2=O)CC1)c1ccccc1 (stereo not drawn)	697 NFkB inh 36 | 697 NFkB conf inactive
Cc1ccc(-c2cn3cccc(C)c3n2)cc1	none (no result: Jurkat NFkB inh, 697 NFkB inh)
CCCn1nc(Oc2nc(NCC)nc(NC(C)C)n2)ccc1=O	697 NFkB inh 62 | 697 NFkB conf inactive
C/C(N)=C(/C#N)C(=O)COC(=O)c1cc(C)n(-c2ccc(F)cc2)c1C	none | 697 NFkB conf inactive
CCOc1cc(C(=O)Nc2ccc3c4c(cccc24)C(=O)N3CC)cc(OCC)c1OCC	none (no result: H9c2 TAG inh)
O=C(O)COc1ccc(-c2nccc(-c3ccccn3)n2)cc1	aSyn 5UTR inh 72, 697 NFkB inh 52 | 697 NFkB conf 56
COCCNC(=O)c1cc(-c2ccc(-c3ccccc3)cc2)nc2ccccc12	none | 697 NFkB conf inactive
Nc1nc(-c2ccco2)nn1C(=O)c1ccc(Cl)cc1	none
CCc1c(C)sc(NC(=O)C2CC2c2ccccc2)c1C(N)=O (stereo not drawn)	none (no result: H9c2 TAG inh) | 697 NFkB conf inactive
Clc1ccccc1OCc1nc(-c2ccccn2)no1	none
O=C(CCCN1C(=O)C(c2ccccc2)Oc2cccnc21)NCc1ccc(F)cc1 (stereo not drawn)	none (no result: H9c2 TAG inh)
CCOC(=O)N1CCN(C(=O)c2ccc(Cn3c(=S)[nH]c4cc(OCC)c(OCC)cc4c3=O)cc2)CC1	697 NFkB inh 37 | 697 NFkB conf inactive
C#CCN(Cc1ccccc1)S(=O)(=O)C=C	697 NFkB inh 35.7 (no result: H9c2 TAG inh, Shn3 3UTR inh, aSyn 5UTR inh) | 697 NFkB conf 30.5
O=C(N/N=C/c1sc(N2CCOCC2)nc1-c1ccccc1)c1ccccc1F	697 NFkB inh 40 (no result: H9c2 TAG inh, Shn3 3UTR inh) | 697 NFkB conf inactive
Oc1ccc(C[C@@H]2CNCCN2CCC23CC4CC(CC(C4)C2)C3)cc1	697 NFkB inh 37 | 697 NFkB conf inactive
CN1CCN(C(=O)c2ccccc2N(Cc2ccccc2)S(=O)(=O)c2ccccc2)CC1	697 NFkB inh 40 (no result: H9c2 TAG inh) | 697 NFkB conf 25
COc1ccccc1C(c1nnnn1Cc1ccccc1)N1CCN(C2CCCC2)CC1 (stereo not drawn)	none
COc1ccc(Cc2nc(-c3ccc(NC(=O)c4cccnc4)cc3)no2)cc1	aSyn 5UTR inh 75, 697 NFkB inh 51 | 697 NFkB conf 33
O=C(Nc1ccc2c(c1)OCCO2)C(=O)c1c[nH]c2ccccc12	none | 697 NFkB conf inactive
Cc1ccccc1-c1n[nH]c(=S)n1/N=C/c1c(C)nn(-c2ccccc2)c1C	none (no result: H9c2 TAG inh) | 697 NFkB conf inactive
Cc1ccc(C2(C)NC(=O)N(CC(=O)Nc3ccccc3C(=O)NC3CCCC3)C2=O)cc1 (stereo not drawn)	none
Cc1nc(Nc2c(Cl)cccc2Cl)sc1C(=O)Nc1ccccc1	697 NFkB inh 37.0 | 697 NFkB conf 36.2
COc1cc(OC)cc(C(=O)NCC(=O)OCC(=O)NC(C)(C)C)c1	none (no result: H9c2 TAG inh)
O=C(CCNC(=O)c1ccc(Br)cc1)NC1CCCc2ccccc21 (stereo not drawn)	none | 697 NFkB conf inactive
COc1cc(-n2c(=O)c3ccccc3n(CC(=O)c3ccc(Br)cc3)c2=O)cc(OC)c1OC	none
Cn1nc(C(=O)N2CCN(c3ccccc3)CC2)c2c1-c1ccccc1S(=O)(=O)C2	none (no result: H9c2 TAG inh)
CCCc1c(NC(=O)Nc2ccc(Cl)cc2Cl)cnn1-c1ccccc1	none | 697 NFkB conf inactive
CCCN1C(=O)c2ccccc2NC1c1ccc(OC)cc1OC (stereo not drawn)	none (no result: H9c2 TAG inh)
CSc1cccc(NC(=O)/C=C/c2ccccc2)c1	none
COc1ccc(-n2c(-c3ccc(Br)cc3)nc(=S)c3c2CCCC3)cc1	none (no result: H9c2 TAG inh)
O=C1CCC/C=C\C[C@@H](CC(=O)N(CCO)Cc2ccccc2)C(=O)N[C@H](Cc2c[nH]c3ccccc23)CO1	none (no result: aSyn 5UTR inh)
Cc1ccc(NC(=O)c2cc(Cl)nc3ccccc23)cc1	none (no result: H9c2 TAG inh)
Cc1cc(N2CCN(C3CCCCC3)CC2)nc2cccc(O)c12	none
Cn1c(-c2ccccc2)cc2ccccc21	none (no result: H9c2 TAG inh)
O=C(CSc1nc(-c2ccco2)cc(C(F)(F)F)n1)Nc1ccc(C(=O)N2CCCCC2)cc1	none
